These results are taken from article PMC13083723 (Patterns, 2026).

Hit rate of the full screen: of about 5,400 compounds, about 190 (3.5%) showed an effect of 50% or more. The entries come from a sample that favours strong results as a whole.

The test system of this experiment is Vero-E6. Kind of experiment: primary screen, phospholipidosis by LipidTOX staining; higher = more effect of the substance. To be noted: 10 µM. The procedure, abridged:
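Drug-induced phospholipidosis detected with HCS LipidTOX Red reagent in Vero-E6 cells. Compounds tested at 10 μM, with amiodarone (10 μM) as positive control and DMSO (0.1 v/v %) as vehicle.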
As to `C=CCN1CC[C@@]2(C)c3cc(O)ccc3C[C@H]1[C@H]2C`, the result_ITMP was -0.02%.
The value for `CC(C)CCC[C@@H](C)[C@H]1CC[C@H]2[C@@H]3CCC4=CC(=NO)CC[C@]4(C)[C@H]3CC[C@]12C` was -0.61%; that for `CCCCOc1ccc(C(=O)Nc2ccc(F)cc2F)cc1` was -8.12%.
As for `NC(N)=NCCNS(=O)(=O)c1cccc2cnccc12`, the result_ITMP was -3.17%.
Consider `NCCC(O)(P(=O)([O-])O)P(=O)([O-])O`, for which the result_ITMP was -8.19%.
In the case of `CCn1c2ccccc2c2cc(CNCc3ccccc3OC)ccc21`, the result_ITMP stood at 56.5%.
The same measure for `C[C@@H]1CCCN1CCc1cc2cc(-c3ccc(C#N)cc3)ccc2o1`: 66.8%; for `COc1ccc2cccc(N3CCN(CCNC(=O)c4ccc(F)cc4)CC3)c2c1`: 14%; for `CO/N=C(/C(=O)N[C@@H]1C(=O)N2C(C(=O)[O-])=C(CSc3nc(=O)c([O-])nn3C)CS[C@H]12)c1csc(N)n1`: -8.18%.
With `C[N@+]12CCCC[C@@H]1CCC(=C(c1cccs1)c1cccs1)C2` (racemic), the result_ITMP is on record as -3.77%.
Consider `C[C@@H]1CN(CCCn2c3ccccc3c3ccccc32)C[C@H](C)N1`, for which the result_ITMP was 99.9%.
`CC(C)Cc1ccc(C(C)C(=O)O)cc1` (stereo not shown) [R4A_0001344_001 / SPE_K14965640]: the result_ITMP amounted to 1.58%.
As for `CCOc1nc2cccc(C(=O)O)c2n1Cc1ccc(-c2ccccc2-c2nc(=O)o[nH]2)cc1`, the result_ITMP was -0.57%.
In the case of `NC1=N[C@H]2[C@H](CCCCC(=O)O)SC[C@H]2N1`, the result_ITMP is recorded as -5.63%.
Consider `Cc1onc(-c2ccccc2Cl)c1C(=O)N[C@@H]1C(=O)N2[C@@H]1SC(C)(C)[C@@H]2C(=O)[O-]`, for which the result_ITMP was 4.56%.
Turning to `C[C@]12CC[C@H](O)CC1=CC[C@@H]1[C@@H]2CC[C@]2(C)C(c3cccnc3)=CC[C@@H]12`, the result_ITMP is given as -5.26%.
Consider `C=C1CC[C@H](O)C/C1=C/C=C1\CCC[C@]2(C)[C@@H]([C@H](C)CCCC(C)(C)O)CC[C@@H]12`, for which the result_ITMP is listed as -0.38%.
For `CNc1ncc2cc(-c3cc(NC(=O)NCCC(C)(C)C)c(F)cc3C)c(C)nc2n1`, the result_ITMP turned out to be -7.16%.
Take `CN(C)CCCO[C@@H]1[C@H]2OC(C)(C)O[C@H]2O[C@@H]1[C@H](O)CO`: the result_ITMP is reported as -8.5%.
The value for `O=[N+]([O-])O[C@@H]1CO[C@H]2[C@@H]1OC[C@@H]2O` was -9.17%.
Turning to `O=c1[n-]c(=O)n(Cl)c(=O)n1Cl`, the result_ITMP worked out at -11.2%.
Take `Cc1cc(Nc2ncc(Cl)c(Nc3ccccc3S(=O)(=O)C(C)C)n2)c(OC(C)C)cc1C1CCNCC1`: the result_ITMP stood at 50.9%.
The value for `CO/N=C(\C(=O)N[C@@H]1C(=O)N2C(C(=O)[O-])=CCS[C@H]12)c1csc(N)n1` was -1.89%.
Turning to `c1ccc(CNc2ncnc3nc[nH]c23)cc1`, the result_ITMP is on record as -8.79%.
For the compound `CCN(CC)CCOc1ccc(/C(=C(\Cl)c2ccccc2)c2ccccc2)cc1`, the result_ITMP turned out to be 108%.
